From PubChem BioAssay AID901 (National Center for Advancing Translational Sciences (NCATS), 2007)
Among all 120,000 compounds or so, fewer than 10 were called active. Roughly 4% stayed inconclusive and do not appear here. Not all results are given here. A number with no mark means an inactive call. The call rests on the fitted dose curve; in most records, active means well fitted curve in the direction sought with a large enough effect in the signal ratio (not every such curve was filed as active); inconclusive means small, poorly fitted or top-dose-only effect, or a change in a side signal; inactive means no such curve, though single readings can be large or run the other way; the % refers to the signal ratio.

Target: Inositol monophosphatase 1 (Rattus norvegicus) (UniProt P97697)
Experiment: qHTS Assay for Identifying the Cell-Membrane Permeable IMPase Inhibitors;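 further: plate controls were DMSO basal wells for no effect and reference inhibitor wells for full effect; higher means more IMPase inhibition seen as more IP1 and lower FRET ratio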
Details: CHO-M1 cells, HTRF TR-FRET ratio; series mostly up to 46.1 µM; inhibition (IP1 accumulation): at the top concentration
Excerpt: NCGC IMPase Assay Overview
Lithium has been widely used for the treatment of bipolar disorder. But lithium has a narrow therapeutic index and it can cause side effects such as thirst, weight gain, tremor, polyuria and memory problems. Although the mechanism for lithium action in treatment of bipolar disorder is still not fully understood, inhibition of inositol monophosphatase (IMPase) and the subsequent depletion of the inositol pool in living cells have been implicated as the primary therapeutic benefit of lithium therapy. Therefore, a selective IMPase inhibitor with reduced side effects might be a good drug candidate to replace lithium for the treatment of bipolar disorder. Several IMPase inhibitors have been discovered previously. However, they are not suitable for therapeutic use because of their poor cell membrane penetrability or oral bioavailability; the development of new cell-permeable IMPase inhibitors is needed.
IMPase catalyzes the hydrolysis of inositol-1-phosphate (IP1) to release free inositol. Binding of an agonist to a Gq coupled GPCR results in the activation of PLC, which hydrolyzes the PIP2 to form inositol-1,4,5-trisphosphate (IP3) and diacyl glycerol (DAG). While DAG activates protein kinase C (PKC), IP3 triggers the elevation of intracellular free Ca2+. The IP3 is very rapidly inactivated by hydrolysis to IP2, IP1 and then inositol by a series of enzymes including IMPase. Free inositols are used for synthesis of PI and thus start another inositol cycle.
To identify new cell-permeable IMPase inhibitors, we developed a cell-based IMPase assay in which the cytosolic IP1 is measured by a time-resolved fluorescence resonance energy transfer (TR-FRET) assay. In this assay, an IP1 specific antibody is used to detect the labeled IP1 tracer. When the cell lysate contains the elevated IP1 due to the inhibition of IMPase, the TR-FRET between the labeled antibody and IP1 tracer is disrupted resulting in a reduction in the total signal. Since the TR-FRET is used, this cell-based assay is a homogenous assay without cell wash and medium change that is suitable for assay miniaturization and HTS.
NCGC IMPase Assay Protocol Summary
A Chinese hamster ovary (CHO) cell line stably expressing the M1 receptor (CHO-M1) was obtained from ATCC and maintained in F-12 Kaighn's media (Invitrogen, Carlsbad, CA, 21127) supplemented with 10 % FBS, 100 units/ml penicillin, 100 ug/ml streptomycin and 250 ug/ml geneticin at 37C, 5% CO2 in a humidified atmosphere. Before the assay, aliquots of cells were frozen and stored at -135C. The assay was performed in 1536-well format. Data are reported for both the ratio of the two emission wavelengths, and also for the component 'donor' channel, Em2=620. […] AC50 values were determined from concentration-response data modeled with the standard Hill equation.
IMPase 1536-well assay protocol:
(1) Plate 4 ul/well (2000 cells) of cell suspension from frozen CHO-M1 Cells in white, tissue culture treated 1536-well plates that are cultured at 37C, 5 % CO2 for 16 to 30 hours.
(2) Add 23 nl/well of compound in DMSO solution. The final titration for each compound was between 0.6 nM and 46 uM.
(3) Add 1 ul of carbachol (50 uM in stimulation buffer containing10mM HEPES, 1mM CaCl2, 0.5 mM MgCl2, 4.2 mM KCl, 146 mM NaCl, 5.5 mM glucose, 50mM LiCl, pH 7.4.
(4) Incubation at 37C, 5 % CO2 for 30 min.
(5) Add 1 ul/well of d2-conjugated IP1 (d2-IP1) and 1 ul/well of Eu+ cryptate conjugated anti-IP1 antibody (Eu+-Ab) prepared in the cell lysis buffer, both from the IP-One kit (Cisbio, MA).
(6) Incubate at room temperature for 10 minutes.
(7) Detect the assay plate (Ex = 320, Em1 =665 and Em2 620) in a ViewLux plate reader.
inositol monophosphatase, IMPase, IMPase inhibitor, lithium, bipolar disorder, IP-One, HTRF, qHTS, NIH roadmap, NCGC
Note: In the gene ID and protein GI references for this assay, rat IMPase is referenced instead of hampster as hamster accession numbers were not available.

Chain of Inositol monophosphatase 1 (Rattus norvegicus) (P97697 whole entry, looked up): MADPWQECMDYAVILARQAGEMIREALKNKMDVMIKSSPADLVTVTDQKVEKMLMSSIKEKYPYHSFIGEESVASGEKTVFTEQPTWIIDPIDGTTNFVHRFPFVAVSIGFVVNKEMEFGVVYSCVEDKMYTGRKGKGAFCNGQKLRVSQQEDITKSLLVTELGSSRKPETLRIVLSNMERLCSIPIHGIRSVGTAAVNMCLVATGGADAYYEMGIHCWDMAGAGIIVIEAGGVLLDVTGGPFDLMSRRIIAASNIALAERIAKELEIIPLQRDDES

Structure (SMILES)	inhibition (IP1 accumulation) [%]
C/C(CC1CC(C)(C)OC1=O)=N/Nc1nc(-c2ccccc2)cs1 (configuration not stated)	12.5
Cc1ccc(C)c(N2CCN(C(=O)C3CCC(CNS(=O)(=O)c4cccs4)CC3)CC2)c1 (configuration not stated)	7.32
CCc1nc2nc(C)cc(Nc3ccc(F)c(Cl)c3)n2n1	7.04
Cn1c(=O)c2c(nc(SCC(=O)Nc3ccc(F)cc3)n2Cc2ccc(Cl)cc2)n(C)c1=O	-2.31
COc1ccc(NC(=O)C2CCCN(S(=O)(=O)c3c(C)[nH]c(=O)[nH]c3=O)C2)c(OC)c1 (configuration not stated)	2.41
OCC(CO)(CO)NCc1ccc(-c2ccccc2)cc1	-8.01
CCCCCCCCC(=O)NCCOc1ccccc1	2.86
Cc1cc(NC(=O)C2CCC(CNS(=O)(=O)c3ccc(Br)s3)CC2)ccc1Br (configuration not stated)	10.5
C[n+]1ccccc1C1CCCC/C1=N\Nc1ccc([N+](=O)[O-])cc1[N+](=O)[O-] (configuration not stated)	10.4
CC1=C(C(=O)OCC2CCCCC2)C(c2c(F)cccc2Cl)CC(=O)N1 (configuration not stated)	-0.576
CCN(C(=O)COC(=O)c1cc(NS(=O)(=O)c2ccc(Cl)c([N+](=O)[O-])c2)ccc1O)C1CCCCC1	1.32
COC(=O)c1cc(NC(=O)CCS(=O)(=O)c2cc(Br)cc3c2N(C(=O)C2CC2)CC3)cc(C(=O)OC)c1	5.34
COc1ccccc1CN(C)C(=O)C1(c2ccc(Cl)cc2)CC1	3.44
COc1ccc(OC)c(NC(=O)C2CCN(S(=O)(=O)c3ccc(C)cc3)CC2)c1	2.44
COc1cc(/C=N/NC(=O)CCc2n[nH]c(=O)[nH]c2=O)ccc1O	-1.58
CCCCSc1ncnc2c1sc1nc(N3CCOCC3)c3c(c12)CCCC3	-3.4
Cc1c(Cl)c([N+](=O)[O-])nn1CCCC(=O)NC(C)c1ccccc1 (configuration not stated)	-2.01
Cc1cc(C)cc(OCC(=O)Nc2c(C(=O)c3ccccc3)oc3ccccc23)c1	2.24
CCN(Cc1ccccc1)Cc1c(O)ccc2c(=O)c(-c3ccc(Cl)cc3Cl)coc12	7.15
Cn1c(=O)c2c(ncn2CC(=O)Nc2cccc(C(F)(F)F)c2)n(C)c1=O	-20
CSCCC(NC(=O)c1cc([N+](=O)[O-])cc([N+](=O)[O-])c1)c1nc2ccccc2[nH]1 (configuration not stated)	-0.726
CCOc1cc(NC(=S)NCCCOC)c(OCC)cc1NC(=O)c1ccco1	12.9
O=C(CN1CCc2ccccc21)NC(c1ccccc1)c1ccccc1	-0.223
CCOC(=O)CC(NC(=O)C1c2ccccc2Oc2ccccc21)c1ccc(C)cc1 (configuration not stated)	4.4
O=C(COC(=O)CSc1nnc(-c2ccc(Cl)cc2)o1)Nc1cc(Cl)cc(Cl)c1	-3.97
Cc1ccc(-c2nnc(Nc3ccc(OCC(N)=O)cc3)c3ccccc23)cc1S(=O)(=O)NCC1CCCO1 (configuration not stated)	2.48

Structure (SMILES)	inhibition (IP1 accumulation) [%]
CCOC(=O)c1ccc(-c2ccc(/C=C(\C#N)C(=O)Nc3ccc(OCC)cc3)o2)cc1	-2.33
Cc1ccc(-n2c(SCC(=O)N3c4ccccc4Sc4ccccc43)nnc2-c2ccncc2)cc1	0.458
CCn1c2ccccc2c2cc(CN3CCN(Cc4cccc(Cl)c4)CC3)ccc21	-5.33
O=C(Cc1ccc(Cl)cc1)Nc1ccc2nn(-c3ccc(Cl)cc3)nc2c1	-15.5
CCNC(=S)N1CCC(c2nc3cc(C)c(C)cc3[nH]2)CC1	6.97
Cc1cc(Cl)ccc1OCC(=O)N(Cc1ccc(N(C)C)cc1)C1CCS(=O)(=O)C1 (configuration not stated)	17.8
CCNS(=O)(=O)c1ccc(NC(=O)CSc2nc(-c3ccco3)cc(C(F)(F)F)n2)cc1	-3
N#C/C(=C\c1cccc(F)c1)c1nc(-c2cc3c(ccc4ccccc43)oc2=O)cs1	-6.22
Cc1ccc(N2CC(c3nnc(Cc4ccccc4Cl)o3)CC2=O)cc1 (configuration not stated)	0.844
Cc1ccc(C(=O)Nc2nc(-c3ccccc3)ns2)cc1	-1.28
Cc1ccc(-n2c3nc(=O)[nH]c(=O)c-3cc3c(Cl)cccc32)cc1	-9.56
COC(=O)c1c(C)oc2ccc(N(C(=O)Oc3ccccc3)S(=O)(=O)c3ccccc3)cc12	1.56
CCC(C(=O)OCC(=O)Nc1c(Cl)cc(Cl)cc1Cl)c1ccccc1 (configuration not stated)	-0.261
CCn1c(=O)c(=O)n(CC)c2cc(N3CCCCC3)c(NC(=O)c3ccc(Cl)cc3)cc21	-8.55
COc1ccc(NC(=O)Cn2c(=O)n(Cc3ccc(C(=O)NCc4ccccc4Cl)cc3)c(=O)c3ccccc32)cc1	-0.241
CC1=Nc2cc(C(=O)N3CCC(C)CC3)ccc2Sc2ccc(Cl)cc21	17.1
COCCNC(=O)c1ccc2c(c1)N=C(C)c1cc(C)ccc1S2	10.2
Cc1cccc(C)c1OCC(=O)NC(Cc1c[nH]c2ccccc12)C(=O)O (configuration not stated)	-1.15
COc1ccc(-c2csc3ncnc(Oc4ccc5c(C)cc(=O)oc5c4)c23)cc1	-7.79
CC(C)(C)C(=O)NC(NC(=S)Nc1ccc(S(N)(=O)=O)cc1)C(Cl)(Cl)Cl (configuration not stated)	3.28
CCOC(=O)c1cnc2ccc(F)cc2c1Nc1ccc2c(c1)OCCO2	6.89
COc1ccc(CNC(=O)CCCn2nc(C)c([N+](=O)[O-])c2C)cc1	-0.911
Cc1cc[n+](-c2[nH]c(=O)sc2/C=N/NC(=O)c2ccccc2[O-])cc1C	2.47
COc1ccc(-c2noc(CCC(=O)N(C)c3ccccc3C)n2)cc1	0.521
CCOC(=O)c1c(C)n(S(=O)(=O)c2ccc(C)cc2C)c2ccc(NS(=O)(=O)c3ccc(C)cc3C)cc12	5.61
CCC1CCCCN1C(=S)Nc1ccc(SC(F)F)cc1 (configuration not stated)	0.235
